Holding throughout (experiment): peptide microarray binding signal (635 nm), min-max normalized on array (fraction of array maximum); higher = stronger binding
Test [1] addresses T1, HaloTag-ATRX ADD domain (163-292).
T1 chain: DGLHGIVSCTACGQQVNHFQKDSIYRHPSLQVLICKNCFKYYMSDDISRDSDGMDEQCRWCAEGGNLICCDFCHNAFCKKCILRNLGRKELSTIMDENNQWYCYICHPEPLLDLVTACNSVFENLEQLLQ
The procedure, abridged: (§1)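 An Axon GenePix 4000B scanned the arrays at 635 nm for signal and at 532 nm to catch misprints. Those arrays held histone 13-mer peptide–cellulose conjugates printed in triplicate on nitrocellulose with a Cy3 tracer, blocked overnight at 4°C and probed for 1 h at 4°C with biotin-labelled HaloTag reader fusions (10 nM to 1 μM) plus streptavidin-Alexa Fluor 647 or with rabbit histone antibodies (1:10,000 to 1:2,000) plus anti-rabbit Alexa 647. Each binding signal is a triplicate-spot mean intensity, scaled min-max within its library.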

Test [2] has as its target HaloTag-ING2 PHD (mouse Ing2 200-280). Summed up:
as §1

In test [3] the target is anti-H3K4me3 antibody ab8580. Summed up: as §1
Test [4] deals with anti-H3K9me3 antibody ab8898. The procedure, abridged:
as §1

Setting [5] is: peptide region: H3 30-42, peptide modifications: H3K36ac H3K37me2, binder concentration: 1:2,000 dilution.
Where [6] appears, read: peptide region: H3 30-42, peptide modifications: H3K36ac H3K37me2, binder concentration: 1:10,000 dilution.
The mark [7] stands for this setting: peptide region: H3 20-32, peptide modifications: H3T22ph H3K23me2, binder concentration: 1:2,000 dilution.
[8] abbreviates: peptide region: H3 20-32, peptide modifications: H3T22ph H3K23me2, binder concentration: 1:10,000 dilution.
Setting [9] is: peptide region: H3 20-32, peptide modifications: H3T22ph, binder concentration: 1:2,000 dilution.
Setting [10] is: peptide region: H3 20-32, peptide modifications: H3T22ph, binder concentration: 1:10,000 dilution.
The mark [11] stands for this setting: peptide region: H3 30-42, peptide modifications: H3K36ac H3K37me1, binder concentration: 1:2,000 dilution.
[12] abbreviates: peptide region: H3 30-42, peptide modifications: H3K36ac H3K37me1, binder concentration: 1:10,000 dilution.
Where [13] appears, read: peptide region: H3 20-32, peptide modifications: H3T22ph H3K23me1, binder concentration: 1:2,000 dilution.
Setting [14] is: peptide region: H3 20-32, peptide modifications: H3T22ph H3K23me1, binder concentration: 1:10,000 dilution.

± gives the standard deviation.

PATGGVKKPHRYR [H3 30-42 P A T G G V Kac Kme2 P H R Y R]: the “peptide microarray binding signal” value in test [1] (peptide region: H3 30-42, peptide modifications: H3K36ac H3K37me2, binder concentration: 50 nM) is 0.0026 ± 5.2e-05; in test [1] (peptide region: H3 30-42, peptide modifications: H3K36ac H3K37me2, binder concentration: 500 nM), 0.00462 ± 0.00028; in test [2] (peptide region: H3 30-42, peptide modifications: H3K36ac H3K37me2, binder concentration: 10 nM), 0.00269 ± 6.6e-05; in test [2] (peptide region: H3 30-42, peptide modifications: H3K36ac H3K37me2, binder concentration: 100 nM) it was 0.00354 ± 8.3e-05; in test [3] (setting [5]), 0.00125 ± 9e-05; in test [3] (setting [6]) it was 0.00097 ± 2e-05. In addition, the figures for the “peptide microarray binding signal” value in test [4] (setting [5]) and in test [4] (setting [6]) were 0.00166 ± 9.8e-05 and 0.00127 ± 0.0001, respectively.

LATKAARKSAPAT [H3 20-32 L A Tph Kme2 A A R K S A P A T]: the “peptide microarray binding signal” value was found to be 0.004921 ± 4.8e-05 in test [1] (peptide region: H3 20-32, peptide modifications: H3T22ph H3K23me2, binder concentration: 50 nM); 0.00605 ± 0.00026 in test [1] (peptide region: H3 20-32, peptide modifications: H3T22ph H3K23me2, binder concentration: 500 nM); 0.0107 ± 0.0003 in test [2] (peptide region: H3 20-32, peptide modifications: H3T22ph H3K23me2, binder concentration: 10 nM); 0.00893 ± 0.00037 in test [2] (peptide region: H3 20-32, peptide modifications: H3T22ph H3K23me2, binder concentration: 100 nM); 0.00359 ± 3.6e-05 in test [3] (setting [7]); 0.00268 ± 0.00016 in test [3] (setting [8]). The figures for the “peptide microarray binding signal” value in test [4] (setting [7]) and in test [4] (setting [8]) were 0.00201 ± 8.1e-05 and 0.00196 ± 1.8e-05, respectively.

Take LATKAARKSAPAT [H3 20-32 L A Tph K A A R K S A P A T]: the “peptide microarray binding signal” value was found to be 0.00339 ± 3.7e-05 in test [1] (peptide region: H3 20-32, peptide modifications: H3T22ph, binder concentration: 50 nM); 0.00638 ± 0.00025 in test [1] (peptide region: H3 20-32, peptide modifications: H3T22ph, binder concentration: 500 nM); 0.0046 ± 6.2e-05 in test [2] (peptide region: H3 20-32, peptide modifications: H3T22ph, binder concentration: 10 nM); 0.00772 ± 0.00064 in test [2] (peptide region: H3 20-32, peptide modifications: H3T22ph, binder concentration: 100 nM); 0.001548 ± 1.2e-05 in test [3] (setting [9]); 0.00194 ± 3.1e-05 in test [3] (setting [10]). For the same molecule, the “peptide microarray binding signal” value is 0.00068 ± 2.1e-05 in test [4] (setting [9]) and 0.00115 ± 2e-05 in test [4] (setting [10]).

Consider PATGGVKKPHRYR [H3 30-42 P A T G G V Kac Kme P H R Y R], for which the “peptide microarray binding signal” value came to 0.00235 ± 2.8e-05 in test [1] (peptide region: H3 30-42, peptide modifications: H3K36ac H3K37me1, binder concentration: 50 nM); 0.00586 ± 0.00013 in test [1] (peptide region: H3 30-42, peptide modifications: H3K36ac H3K37me1, binder concentration: 500 nM); 0.00418 ± 0.00019 in test [2] (peptide region: H3 30-42, peptide modifications: H3K36ac H3K37me1, binder concentration: 10 nM); 0.0056 ± 0.00056 in test [2] (peptide region: H3 30-42, peptide modifications: H3K36ac H3K37me1, binder concentration: 100 nM); 0.00253 ± 0.00052 in test [3] (setting [11]); 0.00177 ± 5.8e-05 in test [3] (setting [12]). In addition, the “peptide microarray binding signal” value in test [4] (setting [11]) is 0.0165 ± 0.003; in test [4] (setting [12]), 0.00265 ± 6.2e-05.

On to LATKAARKSAPAT [H3 20-32 L A Tph Kme A A R K S A P A T], for which the “peptide microarray binding signal” value in test [1] (peptide region: H3 20-32, peptide modifications: H3T22ph H3K23me1, binder concentration: 50 nM) was determined as 0.012 ± 0.0014; in test [1] (peptide region: H3 20-32, peptide modifications: H3T22ph H3K23me1, binder concentration: 500 nM) it was 0.0173 ± 0.0019; in test [2] (peptide region: H3 20-32, peptide modifications: H3T22ph H3K23me1, binder concentration: 10 nM), 0.0223 ± 0.0014; in test [2] (peptide region: H3 20-32, peptide modifications: H3T22ph H3K23me1, binder concentration: 100 nM), 0.0368 ± 0.0079; in test [3] (setting [13]) it was 0.00793 ± 0.0012; in test [3] (setting [14]), 0.0102 ± 0.0018. Further, the “peptide microarray binding signal” value is 0.00538 ± 0.00068 in test [4] (setting [13]) and 0.003 ± 9.2e-05 in test [4] (setting [14]).

The values are drawn from the supplement of paper PMC4022240.
